# Tau fibril ThT: qHTS for Inhibitors of Tau Fibril Formation, Thioflavin T Binding. Microtubule-associated protein tau (Homo sapiens), P10636. recombinant tau K18 P301L, heparin-induced fibrillization, ThT fluorescence. Potency, µM (series often up to 57.4 µM), for the others: top-dose activity, negative = inhibition, most hits filed as inhibitors. actives 2.1% (n = 270,000). AID 1460, 2008; further: on the % scale 0 is the no-effect control and ±100 the full control effect; nearly all actives have a fitted effect of over 55% in size
# Target sequence (P10636 561-689 P618L limits assumed): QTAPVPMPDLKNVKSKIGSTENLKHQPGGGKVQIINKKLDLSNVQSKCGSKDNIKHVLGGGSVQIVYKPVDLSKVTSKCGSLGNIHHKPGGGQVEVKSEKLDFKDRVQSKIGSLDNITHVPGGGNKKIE
#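 Heparin-induced (20 uM) aggregation of recombinant human K18 P301L tau, 15 uM unlabeled with 0.24 uM labeled, pH 7 acetate buffer, 6 hr at 37 C with compound. Fibrils quantified by 30 uM ThT fluorescence after 1 hr ambient incubation.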
# Tau fibril FP: qHTS for Inhibitors of Tau Fibril Formation, Fluorescence Polarization | Microtubule-associated protein tau (Homo sapiens), P10636 | K18 P301L tau heparin fibrillization, Alexa594 FP, 6 h | Potency, µM (highest dose often 57.7 µM), for inactives: top-dose activity, negative = inhibition, usual class: inhibitors | actives 0.39% (n = 280,000); further: on the % scale 0 is the no-effect control and ±100 the full control effect; nearly all actives have a fitted effect of over 55% in size
#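 Heparin (20 uM) drove fibril formation of recombinant tau K18 P301L, 15 uM unlabeled with 0.24 uM Alexa 594 label, for 6 hr at 37 C in 100 mM sodium acetate pH 7. Fluorescence polarization (555/632 nm) read 1 hr after 30 uM ThT.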
# HTT ATP protect: qHTS Multiplex Assay to Identify Dual Action Probes in a Cell Model of Huntington: Cytoprotection (ATP); PC12 HTT-Q103 induced, cytoprotection, ATP luminescence, 40 h; Potency, µM (doses to about 56.4 µM), for inactives: cytoprotection (ATP increase), most hits filed as activators; actives 0.14% (n = 230,000); AID 1471, 2008; further: % of control where 0% means no effect; nearly all actives have a fitted effect of over 45% in size
#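 Stable PC12 Q103-GFP cells in serum-supplemented, phenol red-free DMEM; induction by tebufenozide at 100 nM final; compound dose series; cell viability quantified luminescently from ATP.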
# HTT aggregate: qHTS Multiplex Assay to Identify Dual Action Probes in a Cell Model of Huntington: Aggregate Formation (GFP). AID 1688, 2009. actives 1.1% (n = 220,000). Potency, µM (top dose mostly 46.1 µM), inactives show top-dose activity change, negative = inhibition, usual class: inhibitors. PC12 HttQ103-GFP aggregates, Acumen cytometry, 40 h; further: on the % scale 0 is the no-effect control and ±100 the full control effect; nearly all actives have a fitted effect of over 60% in size
#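 Ecdysone-promoter PC12 model expressing HTT exon 1 Q103 fused to GFP, induced by tebufenozide at 100 nM final. Compounds titrated; aggregates sized 1–25 µm scored on a 488 nm laser cytometer.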
# Tau fluor cs: Counterscreen qHTS for Inhibitors of Tau Fibril Formation, Fluorescence Polarization; Potency, µM (series often up to 57.7 µM), for the others: top-dose activity change, negative = decrease; actives 0.93% (n = 280,000); tau K18 P301L Alexa594 fluorescence, heparin fibrillization; AID 1463, 2008; further: on the % scale 0 is the no-effect control and ±100 the full control effect; nearly all actives have a fitted effect of over 55% in size
#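 Human tau K18 P301L (15 uM unlabeled, 0.24 uM Alexa 594-labeled) in 100 mM sodium acetate pH 7 with 20 uM heparin, 6 hr at 37 C. ThT 30 uM added, 1 hr ambient; Alexa 594 FP and total fluorescence read at 555/632 nm.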
# Active calls of the source: *; u = inconclusive; x = not tested or not shown; [ ] = dose if it differs, or a comment. Hits are enriched below; roughly 3.7% of the tested compounds scored in any of these assays. The call rests on the fitted dose curve; in most records, active means well fitted curve in the direction sought with a large enough effect; inconclusive means small, poorly fitted or top-dose-only effect, or another doubt; inactive means no such curve, though single readings can be large; an effect the other way counts as inactive or inconclusive. Potency means the concentration at half of the fitted maximal effect.
SMILES,Tau fibril ThT,Tau fibril FP,HTT ATP protect,HTT aggregate,Tau fluor cs
COc1c(-c2coc3cc4c(cc3c2=O)CC(O)C(C)(C)O4)ccc2c1C=CC(C)(C)O2 (stereo not given),-14.8%,10.1%,-357.2%,x,-14.8%
CCCOc1ccc(CSc2nc3ccccc3[nH]2)cc1,u,-14.7%,-87.1%,7.94µM*,-27.0%
Cc1[nH]c2ccccc2c1SCCNC(=O)c1ccc(Br)o1,u,13.8%,-19.8%[10 µM],25.1µM*,u
COc1ccc(C(=O)Cc2cc(OC)c(OC)cc2[N+](=O)[O-])c(OC)c1,-8.0%,-0.8%,-15.6%,-7.9%,-9.2%
CCN(CC)c1ccc(/C=N/NC(=O)c2ccc(O)cc2)cc1,3.16µM*,16.2%,-162.2%,x,u
COc1ccc(/C=C/C(=O)c2ccc(C)c([N+](=O)[O-])c2)cc1O,4.3%,0.1%,-2.0%[10 µM],-18.9%,-0.6%
COC(=O)C1=C(C(=O)OC)[C@@H]2N(Cc3ccccc3)c3ccccc3[C@@]23C[C@@H](C(=O)OC)N(S(=O)(=O)c2ccc(OC)cc2)C3=N1,-2.1%[11.5 µM],0.5%[11.6 µM],-24.2%[10 µM],x,-14.2%[11.6 µM]
O=[n+]1ccn([O-])c2ccccc21,x,x,-15.4%,8.7%,x
COC(=O)c1ccc(NC(=O)CC2Nc3cc(C)c(C)cc3NC2=O)cc1 (stereo not given),u,3.1%,x,x,u
COc1ccc(OC)c(S(=O)(=O)n2cnc3cc(C)c(C)cc32)c1,-12.5%,-10.6%,-2.9%,4.5%,-20.0%
Cc1cc(Sc2nc(N)ncc2[N+](=O)[O-])ncn1,u,2.7%,-152.6%,u,u
N[C@@H](Cn1ccc(=O)n(Cc2ccccc2C(=O)O)c1=O)C(=O)O,-4.6%,0.2%,1.5%,x,-2.7%
COc1ccc(-c2oc(NC(=O)CCl)c(C#N)c2-c2ccc(OC)cc2)cc1,25.1µM*,-15.1%,-39.7%,6.0%[9.22 µM],15.8µM*[quencher]
CCN(CC)Cc1cc(O)c(CN(CC)CC)cc1O,11.2µM*,u,-19.2%,u,u
CCc1ccc(N2C(=O)CS(=O)(=O)C23C(=O)N(Cc2ccccc2)c2ccccc23)cc1 (stereo not given),-5.6%,-5.4%,x,x,-15.4%
O=C1c2ccccc2C(=O)N1c1ccc(Cc2ccc(N3C(=O)c4ccccc4C3=O)cc2)cc1,x,x,16.1%[10 µM],x,x
CC(C)CC(=O)n1sc(NC(=O)c2ccccc2)nc1=O,22.4µM*,u,-30.5%,u,-20.0%
COc1ccc(NS(=O)(=O)c2ccc(N3CCCCS3(=O)=O)cc2)cc1Cl,7.4%,-8.2%,x,x,-16.5%
CCN(CC)c1ccc(/C=C2\C(=O)c3ccc(C(=O)O)cc3C2=O)cc1,2µM*,u,8.7%[10 µM],21.9%,-7.4%
CCC(=O)/C=C1/Sc2ccccc2N1CC,u,-3.7%,2.6%[10 µM],7.08µM*,-6.5%
CC(=O)c1ccc(NC(=O)c2cnc(N3CCCC3)nc2C)cc1,u,-0.9%,x,x,-11.1%
O=C(O)c1cccc(N2C(=O)/C(=C/c3ccc(SCc4ccc(Cl)cc4)o3)SC2=S)c1,15.8µM*,u,20µM*,6.2%,u
O=C(CSC1=NCCN1)c1ccccc1,x,x,-2.0%[10 µM],x,x
Cc1ccc(S(=O)(=O)NCC(=O)NCc2ccncc2)cc1,3.2%,10.3%,14.0%[10 µM],-4.7%,8.7%
C=CCc1cccc(/C=N/NC(=O)CNc2ccccc2)c1O,4.4%,u,-72.6%,11.2µM*,u
SMILES,Tau fibril ThT,Tau fibril FP,HTT ATP protect,HTT aggregate,Tau fluor cs
N#C/C(=C/c1ccc2c(c1)OCO2)C(=O)NCCc1c[nH]c2ccccc12,12.6µM*,4.7%,-11.0%[10 µM],-12.4%,20µM*[quencher]
COc1cc(/C=N/N(C)c2ccccc2)ccc1O,12.6µM*,10.1%,-41.7%,6.2%,u
C[C@H](C(=O)c1ccncc1)c1ccccn1,x,x,-12.3%[10 µM],x,x
COc1ccccc1Nc1ncc(-c2cccs2)s1,14.1µM*,-7.7%,-1.9%,u,15.8µM*[quencher]
Cc1c(/C=N/Nc2ccc(F)cc2)c(O)n(C)c(=O)c1C#N,14.1µM*,u,7.0%[10 µM],-1.6%[9.22 µM],-26.5%
CCn1c(Oc2ccc(F)cc2)nc2c1c(=O)n(C)c(=O)n2C,-4.4%,-3.6%,-31.8%,11.2µM*,0.3%
O=C(O)CSCc1cccc2ccccc12,x,x,-15.9%[10 µM],x,x
CCN(CC)S(=O)(=O)c1cccc(NC(=O)C2SC(=Nc3ccc(C)cc3C)C(C(=O)NCC3CCCO3)=C2N)c1 (stereo not given),-14.4%,u,-3.0%,7.7%,12.6µM*[quencher]
C/C(=N\S(=O)(=O)c1ccc(C)cc1)NC(=S)Nc1ccccc1,-3.0%,-9.9%,-63.9%,7.5%,-4.0%
Cc1cccc(CNc2ncncc2-c2cccc(NS(C)(=O)=O)c2)c1,-13.3%,-7.8%,-11.1%,x,-13.9%
Cc1ccc(-c2c3c(nc4sc(C(N)=O)c(N)c24)CCC3)cc1,-15.4%,6.6%,-2.2%,10µM*,-28.7%
COc1cc(/C=C/C(=O)OCC(=O)Nc2cc(S(=O)(=O)N3CCCCC3)ccc2C)ccc1O,-4.8%,10.2%,21.3%[10 µM],16.4%,u
O=C(O)c1nnsc1-c1ccc(-c2snnc2C(=O)O)cc1,x,x,0.6%[10 µM],x,x
CCC=O,x,x,3.8%,x,x
CCc1cc(C(=O)N=Nc2c(O)[nH]c3ccc([N+](=O)[O-])cc23)c2ccccc2n1,15.8µM*,20.4%,-9.8%[10 µM],-13.1%,u
O=C(O)C1CC2(C1)CC(C(=O)O)C2 (stereo not given),x,x,12.1%[10 µM],x,x
CSc1ccc(C(=O)/C=C/c2ccc(N)cc2)cc1,15.8µM*,2.3%,-6.7%[10 µM],u,u
Cc1cccc(NC(=O)C2SC(=Nc3c(C)cccc3C)C(C(=O)N3CCOCC3)=C2N)c1 (stereo not given),7.08µM*,u,22.6%[10 µM],u,u
O=c1/c(=C/c2ccc(O)c([N+](=O)[O-])c2)sc2nc3ccccc3n12,2µM*,2.0%,x,4.2%,-19.8%
CCc1ccc(-c2[nH]c3c(c2-c2sc(C)c(C(=O)OC)c2O)c(=O)n(C)c(=O)n3C)cc1,-2.4%,5.0%,x,x,-6.1%
COc1ccc(C(=O)NNC(=S)NC(=O)c2cc(-c3ccccc3)nc3ccccc23)cc1,u,10.4%,u,28.2µM*,-8.0%
C=CCc1cccc(/C=N/NC(=O)CCC(=O)Nc2ccc(F)cc2)c1O,6.5%,u,-10.9%[10 µM],u,-18.1%
CCc1ccc2occ(CC(=O)Nc3ccc(OC)c(Cl)c3)c2c1,u,u,x,x,25.1µM*[quencher]
COC(=O)c1ccc([C@H]2Nc3ccc(S(=O)(=O)Nc4cccc(C)c4)cc3[C@H]3C=CC[C@H]32)cc1,u,3.8%,x,x,u

# High-throughput results deposited in PubChem BioAssay by National Center for Advancing Translational Sciences (NCATS).
